The results in this text go back to PubChem BioAssay AID1491 (National Center for Advancing Translational Sciences (NCATS), 2009).

Results filed as inconclusive are left out. The source made the active and inactive calls. Calls come from the whole dose curve; as a rule, active = well fitted inhibition curve with a large enough effect in the main read-out, with a control signal flat; inconclusive = small, poorly fitted or top-dose-only effect, or a change in a side signal; inactive = flat fitted curve, though single readings scatter.
Potency is the fitted concentration of half-maximal effect.

Sequence of Neuropeptide S receptor (Homo sapiens) (Q6W5P4 whole entry, looked up): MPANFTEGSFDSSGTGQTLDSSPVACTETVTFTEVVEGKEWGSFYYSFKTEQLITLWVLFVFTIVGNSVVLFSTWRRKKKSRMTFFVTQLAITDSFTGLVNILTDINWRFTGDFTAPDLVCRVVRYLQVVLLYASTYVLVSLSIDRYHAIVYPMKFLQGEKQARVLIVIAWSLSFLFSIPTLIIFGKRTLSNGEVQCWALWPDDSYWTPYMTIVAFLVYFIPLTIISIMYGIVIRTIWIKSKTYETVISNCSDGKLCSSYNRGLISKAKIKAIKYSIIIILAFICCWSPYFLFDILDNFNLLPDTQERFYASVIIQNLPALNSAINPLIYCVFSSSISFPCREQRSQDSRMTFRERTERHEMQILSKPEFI

The assay deals with Neuropeptide S receptor (Homo sapiens) (UniProt Q6W5P4). In words: Confirmation Concentration-Response Assay for Antagonists of the Neuropeptide S Receptor: cAMP Signal Transduction.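 For activity change, negative = inhibition: 0% = DMSO with NPS and full inhibition = wells lacking NPS.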 The note with it: CHO-NPSR cells, cAMP TR-FRET, antagonist mode; series mostly up to 22.3 µM; activity change, negative = inhibition: at the top concentration. The text has this:
NIH Chemical Genomics Center [NCGC] NIH Molecular Libraries Probe Production centers Network [MLPCN] MLPCN Grant: X01-DA026210-01 Assay Submitter (PI): Heilig, Markus Alexander NCGC Assay Overview: Neuropeptide S receptor (NPSR), previously known as GPR154, is a recently de-orphanized G protein coupled receptor. Its endogenous ligand is the 20 amino acids peptide Neuropeptide S (NPS). […] NPS and its receptor are found in various tissues. Specifically they are highly expressed in brain areas that have been implicated in modulation of arousal, stress and anxiety. Central administration of NPS in mice produces an unusual profile of activity by inducing wakefulness and arousal, while at the same time suppressing anxiety. Therefore, NPSR may represent a novel drug target for the treatment of sleep and anxiety disorders. To identify NPSR antagonists, we developed a cell-based cAMP assay. NPS can stimulate the production of cAMP in Chinese hamster ovary cells stably expressing NPS receptor. This change in intracellular cAMP level can be detected by a homogeneous LANCE cAMP assay based on the TR-FRET (time resolved fluorescence resonance energy transfer) between a europium-labeled cAMP tracer complex and a cAMP-specific antibody labeled with Alexa Fluor 647. The europium-labeled cAMP tracer complex is formed by the tight interaction between Biotin-cAMP (b-cAMP) and streptavidin labeled with Europium-W8044 chelate (Eu-SA). Light pulse at 320 nm excites the europium of the cAMP tracer and the energy emitted is transferred to the Alexa molecule bound to the cAMP antibody, generating a TR-FRET signal at 665 nm. Residual energy from the europium will produce a light at 620 nm. The native unlabeled cAMP from cell lysates competes with the europium-cAMP tracer for antibody binding and reversely reduces the emission signal of Alexa by interrupting FRET between the two labeled molecules. Both emission signals from the FRET donor (620 nm) and the acceptor (665 nm) can be detected by a plate reader in the TRF mode. Expression of result in fluorescence ratio (665 nm/620 nm) helps to normalize differences due to cell density and reagent dispensing. This assay was successfully optimized to a 1536-well plate format. Select compounds from the primary screen (AID 1461) were chosen for confirmation based on potency, efficacy, SAR, and activity across other assays in PubChem and at NCGC. Other compounds are analogs of active compounds from the primary sceen.
NCGC Assay Protocol Summary: A Chinese hamster ovary (CHO) cell line stably expressing the NPS receptor (CHO-NPSR) was obtained from Dr. Heilig lab at NIAAA and maintained in F-12 Kaighn's media (Invitrogen, Carlsbad, CA, 21127) supplemented with 10 % FBS, 100 units/ml penicillin, 100 ug/ml streptomycin and 250 ug/ml geneticin at 37C, 5% CO2 in a humidified atmosphere. Before the assay, aliquots of cells were frozen and stored at -135C. The assay was performed in 1536-well format. Data are reported for both the ratio of the two emission wavelengths, and also for the component 'donor' channel, Em2=620. […] IC50 values were determined from concentration-response data modeled with the standard Hill equation. NPS 1536-well assay protocol: (1) Fresh or frozen CHO-NPSR cells were suspended in F-12 Kaighn's media supplemented with 10 % FBS, 100 units/ml penicillin and 100 ug/ml streptomycin. Cells were plated at 4 ul/well (1200 cells) to white, tissue culture treated 1536-well plates, and then cultured at 37C, 5 % CO2 for 16 to 30 hours. (2) Add 23 nl/well of compound in DMSO solution. The final titration for each compound was between 0.6 nM and 46 uM. (3) Add 1 ul of stimulation reagent (1X HBSS buffer, 5 mM HEPES, 0.1% BSA, 500 uM RO-201724 (Sigma-Aldrich, B8279), 1.5% Alexa 647-labeled anti-cAMP antibody (from Perkin Elmer), 100 nM NPS) (4) Incubation at 37C, 5 % CO2 for 60 min. (5) Add 1 ul/well detection reagent. […]
(TR-FRET usually uses a lanthanide donor and a delayed reading to cut background.)
On to `C[C@H]1CCCC(=O)CCCCCc2cc(O)cc(O)c2C(=O)O1`, for which the “activity change, negative = inhibition” value was -3.65% (inactive).
The same measure, in the same setting: next, `CN(C)C(=S)SSC(=S)N(C)C`: -2.55% (inactive).
Turning to `Cc1c(P(=S)(c2ccccc2)c2ccccc2)[n+]2ccccc2n1C`, the Potency was 1.12 µM (active).
As for `Cc1cccc(N2C(=O)NC(=O)/C(=C\c3cnn(-c4ccccc4)c3)C2=O)c1`, the Potency is 10 µM (active).
The same measure, in the same setting: next, `C=C1C(=O)O[C@@H]2C[C@@H](C)[C@@H]3C=CC(=O)[C@@]3(C)[C@@H](OC(=O)CC(=O)O[C@H]3[C@@H]4C(=C)C(=O)O[C@@H]4C[C@@H](C)[C@@H]4C=CC(=O)[C@]43C)[C@H]12`: 1 µM (active).
The same measure, in the same setting: next, `Cc1cc(C=C2C(=O)NC(=S)NC2=O)c(C)n1-c1ccc2c(c1)OCO2`: 12.6 µM (active).
For the compound `C=C(C=O)CC1CC(O)[C@]2(C)OC3CC4OC5C[C@]6(C)O[C@]7(C)CCC8OC9C[C@]%10(C)OC%11C(C)=CC(=O)OC%11CC%10OC9C[C@@H](C)C8OC7CC6O[C@]5(C)CC5OC5C4OC3CC2O1` (stereo partly specified), the “activity change, negative = inhibition” value is -10.3% (inactive).
For `CCOC(=O)c1c(-n2c(C)cc(C=C3C(=O)NC(=S)NC3=O)c2C)sc2c1CCCC2`, the Potency was 10 µM (active).
In the case of `Cn1ncnc2c(=O)n(C)c(=O)nc1-2`, the “activity change, negative = inhibition” value is -1.28% (inactive).
Consider `C=CCN1C(=O)/C(=C/c2cccs2)C(=O)NC1=S`, for which the Potency is 11.2 µM (active).
Turning to `CC(=O)Nc1cc([As](=O)(O)O)ccc1O`, the “activity change, negative = inhibition” value was -4.93% (inactive).
